The first experiment deals with CPD. In words: pooled miR-30 sensor sort-seq; sequence = guide strand. The note with it: shRNA.
The sequence TTAGGATACATATTCTTGCAAG registered a sensor-assay potency score (higher = more potent) of -0.612.
In the case of TTAGGTATAGCAACTGTGCTAG, the sensor-assay potency score (higher = more potent) came out at 0.733.
For the sequence TTTGTAAGTAGTCACTGGGTGA, the sensor-assay potency score (higher = more potent) was -0.0209.
Same read-out and setting: the value for TTACACTTATTGAATCTCCTTC was 0.411; that for TTTGTTGGAACACAGCATCATC was -1.01.
With TTCATTAGGATACATATTCTTG, the sensor-assay potency score (higher = more potent) was -0.698.
For the sequence TTGACAGTCACATTCTTGGTAA, the sensor-assay potency score (higher = more potent) was -0.225.
The sequence TAGTGTTATGAACCAAATCTGT gave a sensor-assay potency score (higher = more potent) of -0.534.
In the case of ATAGGTGACACTATAATCCTTC, the sensor-assay potency score (higher = more potent) is 0.621.
TTGATTGAGCAGATGCACCAAA showed a sensor-assay potency score (higher = more potent) of -0.419.
The same measure, in the same setting: in the case of TTTGTTTGTAAATAGTTCCAGT it was 0.147; in that of TATTCTTGCAAGGTCTACCTTG, -0.366.
The sequence TTGCGTAGGATCTGTGATCTGA came in with a sensor-assay potency score (higher = more potent) of 1.11.
With TTGTAAATAGTTCCAGTCCTGC, the sensor-assay potency score (higher = more potent) is -0.512.
TTTCACTCCAATGTGAACCTTT showed a sensor-assay potency score (higher = more potent) of 0.41.
As to TTGATTCATTGTTTGAATCTGT, the sensor-assay potency score (higher = more potent) was determined as 0.522.
With TTAGTGATCTTCGATTCTGTTC, the sensor-assay potency score (higher = more potent) was -0.307.
On the same count and under the same terms, in the case of TATTTGTGAAGTCTGTATCCAA it was 0.0284.
TAGCAGTTGATACAGCCTCTGT had a sensor-assay potency score (higher = more potent) of -1.16.
On the same count and under the same terms, in the case of TTGAAGTACAGTCTTTCTCTTG it was -0.337.
For the sequence TTGGAACACAGCATCATCTGGT, the sensor-assay potency score (higher = more potent) is 0.644.
In turn, TTCAACAGCAGTTCTCTTCCAA registered a sensor-assay potency score (higher = more potent) of 0.56.
For TTGTTTGTACCTTTATTCCTTC, the sensor-assay potency score (higher = more potent) is -0.441.
With TTTTGCTTGGTACTTATGCTGG, the sensor-assay potency score (higher = more potent) is -0.405.

The next experiment concerns the target CPEB3. The description is as above. The following applies: shRNA.
TTCCATCTGCATCTTGTCCGGG displayed a sensor-assay potency score (higher = more potent) of 0.148.
In turn, TAGTCTTGCAATCATTGTGTGT gave a sensor-assay potency score (higher = more potent) of -0.635.
With TTGCAGGTCAGAACACCTCTGT, the sensor-assay potency score (higher = more potent) was 0.0399.
TATAACATTAACAACTTGGGGG showed a sensor-assay potency score (higher = more potent) of 0.19.
In turn, TAATATAACATTAACAACTTGG had a sensor-assay potency score (higher = more potent) of 0.134.
TTGAAGAATATCCTACACCTAG returned a sensor-assay potency score (higher = more potent) of -0.344.
TTTATTGCATGCAGCAACCTGA registered a sensor-assay potency score (higher = more potent) of -0.657.
On the same count and under the same terms, in the case of TTTGAAAACAAACTATAGCTTG it was -0.549; in that of TTGAAAACAAACTATAGCTTGA, 0.15.
TTTTGCTACATCTGCCACCTAC showed a sensor-assay potency score (higher = more potent) of -0.378.
TAGAGTAGCGTTCTACTCGTTC displayed a sensor-assay potency score (higher = more potent) of -0.216.
For the sequence TTTAATTGATATCCTAGCCTGA, the sensor-assay potency score (higher = more potent) amounted to 0.351.

A further experiment concerns the target CPNE5. The experiment is described as above. The note with it: shRNA.
TTGCATCGTACTGAGTTCGAGA had a sensor-assay potency score (higher = more potent) of -0.62.
TAATCCACAATGAACTTGCGCA: the sensor-assay potency score (higher = more potent) is -0.151.
Consider TTGTCGATGACTTCGGTGCGCC, for which the sensor-assay potency score (higher = more potent) was -0.869.
The sequence TTGGTCAGGGATCTCTGCCAGC registered a sensor-assay potency score (higher = more potent) of -1.14.

For the origin of these results see the OligoGym collection.
Further: reference of the scale not given here.
